Most compounds without a hit are left out; they make up all but 10% or so of the library.
GLA inh pH 4.5 = alpha-galactosidase A (human) inhibition, pH 4.5 | P06280 | purified enzyme, 4-MU-alpha-Gal fluorescence, pH 4.5 | activity change, negative = inhibition, % at 105 µM | 230,000 tested, under 10 active
ALDH1A1 inh = blocks purified human ALDH1A1 activity. P00352. Purified ALDH1A1, NADH fluorescence, propionaldehyde substrate. Potency, µM (series often up to 75.3 µM), hits mostly inhibitors. 220,000 compounds, 7.3% hits; active = well fitted inhibition curve with a large enough effect, not every such curve was filed as active; inconclusive = small, poorly fitted or top-dose-only effect, or another doubt; inactive = no such curve, though single readings can be large or run the other way
12-hLO inh = 12-hLO (ALOX12) enzyme inhibition | P18054 | 150,000 compounds, 0.12% hits | purified 12-hLO, xylenol orange hydroperoxide absorbance | Potency, µM (doses to about 57.1 µM), usual class: inhibitors; also: nearly all actives have a fitted effect of over 55% in size
Target sequence (P18054 whole entry, looked up): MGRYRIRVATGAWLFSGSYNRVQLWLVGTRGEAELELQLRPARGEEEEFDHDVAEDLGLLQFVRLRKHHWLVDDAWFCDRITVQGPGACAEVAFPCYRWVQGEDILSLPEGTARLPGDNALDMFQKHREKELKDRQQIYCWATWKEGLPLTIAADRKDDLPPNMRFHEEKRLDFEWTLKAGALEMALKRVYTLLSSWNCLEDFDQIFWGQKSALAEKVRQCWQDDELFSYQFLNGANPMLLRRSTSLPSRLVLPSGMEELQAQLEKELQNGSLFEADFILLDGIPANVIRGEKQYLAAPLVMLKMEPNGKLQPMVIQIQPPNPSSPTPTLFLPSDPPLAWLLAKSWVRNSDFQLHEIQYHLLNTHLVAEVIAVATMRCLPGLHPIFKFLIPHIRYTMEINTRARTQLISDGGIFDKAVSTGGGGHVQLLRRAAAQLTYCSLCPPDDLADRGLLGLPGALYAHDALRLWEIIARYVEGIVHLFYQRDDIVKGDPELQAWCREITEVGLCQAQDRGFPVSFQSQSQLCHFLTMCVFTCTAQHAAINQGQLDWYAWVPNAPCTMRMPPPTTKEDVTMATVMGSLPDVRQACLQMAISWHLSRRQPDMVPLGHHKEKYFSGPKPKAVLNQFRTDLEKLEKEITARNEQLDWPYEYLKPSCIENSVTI
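Purified human 12hLO (150 nM final) was preincubated with compounds for 15 min at room temperature in 25 mM Hepes pH 7.0, 0.01% Triton X-100, then reacted with 40 uM arachidonic acid for 30 min. Hydroperoxide was detected with ferrous iron/xylenol orange.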
GLA spleen mod = inhibitors or activators of human alpha-galactosidase in spleen homogenate. 240,000 compounds, 0.008% hits. Potency, µM (highest dose often 80 µM), actives largely listed as inhibitors. P06280. human spleen homogenate, 4MU-alpha-Gal fluorescence, 40 min
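Spleen homogenate 1 ug + cpd (titration) + 4-MU-alpha-D-galactopyranoside 1 mM; 37C 40 min; 50 mM citrate/phosphate pH 5.0, 0.01% Tween-20; stop pH 10; fluorescence 365/440; AC50 via Hill.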
HPGD inh = blocks human HPGD enzyme activity | Potency, µM, most hits filed as inhibitors | 150,000 compounds, 4.3% hits | purified HPGD, NADH fluorescence kinetic, PGE2 substrate | P15428 | AID 894; active = well fitted inhibition curve with a large enough effect, not every such curve was filed as active; inconclusive = small, poorly fitted or top-dose-only effect, or another doubt; inactive = no such curve, though single readings can be large or run the other way
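20 nM HPGD preincubated 15 min at room temperature with compound in 50 mM Tris-HCl pH 8, 0.01% Tween 20. Started with 1 mM NAD+ and 30 uM prostaglandin E2; NADH fluorescence (360/450 nm) read 5 times over 30-s intervals, last minus first.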
PNC inhibitor = perinucleolar compartment assembly inhibition; 140,000 compounds, 3.1% hits; PC3M PTB-GFP, PNC prevalence imaging, 16 h; hits give low values; AID 2417; activity change (PNC), negative = inhibition, % at 10 µM;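 active = readout at or below -70, meaning at least 70% loss of cells showing the perinucleolar compartment, a nuclear body marking cancer cells; inconclusive = readout between -30 and a set limit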
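Read-out is percentage of cells bearing a perinucleolar compartment, from automated 20x imaging of fixed, Hoechst-stained PC3M PTB-GFP cells. Cells were seeded 4 h, then exposed 16 h to compound (23 nl of library stock) in duplicate plates.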
A number is an active result; n = inactive; u = inconclusive; x = no result shown; ! = a repeat was not active; [ ] = dose if it differs, or a comment. Unless noted, calls follow the shape of the dose curve; as a rule, active = well fitted curve in the direction sought with a large enough effect; inconclusive = small, poorly fitted or top-dose-only effect, or another doubt; inactive = no such curve, though single readings can be large; an effect the other way counts as inactive or inconclusive.

SMILES	GLA inh pH 4.5	ALDH1A1 inh	12-hLO inh	GLA spleen mod	HPGD inh	PNC inhibitor
CN(C)CCCCCCN(C)C	x	u	n	n	n	x
CC(C)N1CCN(Cc2cccc([N+](=O)[O-])c2)CC1	n	3.55µM	x	n	x	x
O=C(CN1CCOCC1)c1ccc2cc[nH]c2c1	n	u	n	n	n	n
CCN(CC)c1ccc(C=C2C(=O)NC(=S)NC2=O)cc1	n	0.112µM	x	n	x	x
Oc1cc2c(cc1O)[C@H]1c3ccccc3CNC1CC2 (some centres not stated)	n	u	x	n	6.31µM	x
O=c1c2ccccc2nc(-c2ccco2)n1-c1ccncc1	n	28.2µM	n	n	n	n
CC1=[N+]([O-])C2(N)CCc3nonc3C2(O)C1 (configuration not stated)	n	7.08µM	n	n	n	n
C1CNC2NCCNC2N1 (configuration not stated)	n	n	n	n	n	-100.0
O=C1NC(=O)C(=Cc2ccc3c(c2)OCO3)C(=O)N1	n	u	x	n	x	x
CC(ON1CC1(C(F)(F)F)C(F)(F)F)(C(N)=O)C(N)=O (configuration not stated)	n	n	n	n	n	-93
C=CCN1C(=O)NC(=O)/C(=C/c2ccc(OC)c(CSc3ccccn3)c2)C1=O	n	12.6µM	n	n	28.2µM	n
Nc1c(C(=O)NCC2CCCO2)c2nc3ccccc3nc2n1Cc1ccco1 (configuration not stated)	n	x	x	n	x	x
COc1ccc(-c2oc3cc(OC)ccc3c(=O)c2O)cc1	n	u	n	n	u	x
Cc1ccc2cc(C=C(C#N)C#N)c(Cl)nc2c1	n	n	n	n	n	n
C/C(=N\Nc1ccccc1)c1c(O)n(C)c(=O)n(C)c1=O	n	25µM	n	n	n	u
c1cc2n(c1)-c1c(ccc3c1OCO3)CNC2c1ccc2c(c1)OCO2 (configuration not stated)	n	n	n	n	n	n
c1ccc(CCN2CCCCCC2)nc1	x	n[13.5 µM]	n[11.4 µM]	x	n	x
C=C(C)[C@H]1CN[C@H](C(=O)O)[C@H]1CC(=O)O	n	20µM!	n[0.00818 µM]	n	16µM!	x
CCCOCCN(C(=O)CCl)c1c(CC)cccc1CC	x	x	x	n	x	x
CN1CCc2cc(O)cc3c2C1Cc1ccc(O)c(O)c1-3 (configuration not stated)	n	u	x	n	u	x
CCCOC(=O)[C@@H]1[C@@H](C(=O)O)[C@H]2CC[C@@H]1O2	x	n[13.5 µM]	n[11.4 µM]	x	n	x
O=C(c1ccc2c(c1)ncn2C1CCCCC1)N1CCC2(CC1)OCCO2	n	n	n	n	7.9µM	n
CN(C)c1ccc(C(=O)c2ccc(N(C)C)cc2)cc1	n	28.2µM	n	n	u	n
O=C1NC(=O)C(=Cc2coc3ccc(O)cc3c2=O)C(=O)N1	n	3.55µM	x	n	x	x
C=C(C)c1ccccc1 (tested in a mixture with another compound)	x	n[13.5 µM]	n[11.4 µM]	x	n	x
SMILES	GLA inh pH 4.5	ALDH1A1 inh	12-hLO inh	GLA spleen mod	HPGD inh	PNC inhibitor
CC1CC2OC2/C=C\C=C/C(=O)Cc2c(Cl)c(O)cc(O)c2C(=O)O1 (configuration not stated)	n	22.4µM	n[0.00818 µM]	n	17.8µM	x
CCN(CC)C(=O)C(C(=O)c1cccc([N+](=O)[O-])c1)n1cc(Cl)ccc1=O (configuration not stated)	n	17.8µM	x	n	x	x
[Cl][Pd][Cl].[S-]C1=C2N=CN[C-]2[NH+]=C[N-]1.[S-]c1ncnc2[nH]cnc12	x	n[13.5 µM]	x	x	n	x
c1ccc(-c2nc(N3CCOCC3)s[n+]2-c2ccccc2)cc1	n	1.78µM	n	n	10µM	n
CCOC(=O)c1ccc(-n2c(N)c(C(=O)NCC3CCCO3)sc2=S)cc1 (configuration not stated)	n	4µM	n	n	7.9µM	u
C#CCN1C(=O)C2(C(C#N)=C(N)OC(C)=C2C(=O)OCc2ccccc2)c2ccccc21 (configuration not stated)	n	0.79µM	n	n	n	n
NC1CCc2cc(O)c(O)cc2C1 (configuration not stated)	n	7.9µM!	x	n	n	x
CCOC(=O)C1OC1(C)c1ccccc1 (configuration not stated)	x	n	n	n	n	x
